Assay results as given in PubChem BioAssay (EPA / NIEHS).
“And” between values parts separate entries of the source, which are not always exact repeats. Identical values can stand only once. Some compounds were tested as several samples or in several runs, with calls that do not always agree. The source made the active and inactive calls. How the source made its calls: active means hit-call score of the fitted dose curve at least 0.9, where 1 is the maximum; inactive means score below 0.9.

Experiment: ATG_AP_1_CIS: Attagene CIS-FACTORIAL HepG2 Assay for human Activator Protein 1 (AP-1) (AID 2282931)
Conditions: HepG2 Attagene cis-factorial AP-1 reporter mRNA; actives raise or lower the signal
Method in brief: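 Bidirectional concentration-response fitting against DMSO controls. Underlying signal: reporter mRNA from cis-promoter constructs in transiently transfected HepG2, measured after 24 h by RT-PCR and capillary electrophoresis.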

SMILES | AC50 | outcome
CC(C)(C)CC(C)(C)c1ccc(O)c(-n2nc3ccccc3n2)c1 | 58.3 µM (active) | –
CC(=O)NC1(c2cccc(F)c2)CCN(CC[C@@]2(c3ccc(Cl)c(Cl)c3)CN(c3ccccc3)C(=O)CO2)CC1 | 14.5 µM (active) | –
CCc1ccc(CCOc2ccc(CC3SC(=O)NC3=O)cc2)nc1 (centres undefined) | – | inactive
CCOC(=O)CC(O)(CC(=O)OCC)C(=O)OCC | – | inactive
Oc1cc2ccccc2c2ccccc12 | – | inactive
CC[C@H](C)[C@@H](C(=O)O)n1sc2ccccc2c1=O | – | inactive
CCCCC[C@H](O)CC(=O)CCc1ccc(O)c(OC)c1 | – | inactive
CN1CCN(c2ccccc2/C=C2\SCCN(c3ccc(Cl)c(Cl)c3)C2=O)CC1 | – | inactive
Cc1oc(-c2ccccc2)nc1CCOc1ccc(C[C@H](Nc2ccccc2C(=O)c2ccccc2)C(=O)O)cc1 | – | inactive
CCc1nn(C2CCCCC2)c2cc(C3(C#N)CCC(C(=O)O)CC3)ccc12 (centres undefined) | – | inactive
CC[C@H](c1ccc(O)cc1)[C@@H](CC)c1ccc(O)cc1 | 11.1 µM (active) and 7.83 µM (active) and 9.21 µM (active) | –
N#C[C@@H]1CC(F)(F)CN1C(=O)CNC1CC2CCC(C1)N2c1ncccn1 (some centres undefined) | – | inactive
CCCCCCCCCCCCc1ccccc1S(=O)(=O)O | – | inactive
OCCC(F)(F)C(F)(F)C(F)(F)C(F)(F)C(F)(F)C(F)(F)C(F)(F)C(F)(F)F | 39.1 µM (active) | inactive
C[C@@H]1C[C@H]2[C@@H]3CCC4=CC(=O)C=C[C@]4(C)[C@@]3(F)[C@@H](O)C[C@]2(C)[C@@]1(O)C(=O)COP(=O)(O)O | – | inactive
COCC(C)O (centres undefined) | – | inactive
OC1CCCCC1 | – | inactive
O=[N+]([O-])c1ccc(O)cc1 | – | inactive

SMILES | AC50 | outcome
CC(C)(C)c1cc(C(C)(C)C)c(O)c(C(C)(C)C)c1 | 76.4 µM (active) and 27 µM (active) | –
O=C(OCCOCCOC(=O)c1ccccc1)c1ccccc1 | – | inactive
CCC(C)(C)C1CCC(O)CC1 (centres undefined) | – | inactive
Cc1cc(CCN2CCN(c3nsc4ccccc34)CC2)cc2c1NC(=O)CC2(C)C | 3.21 µM (active) | –
c1ccc2cc3c(ccc4ccccc43)cc2c1 | 2.33 µM (active) | inactive
CCCOC(=O)c1ccc(O)cc1 | 48.2 µM (active) | inactive
CN1CCC[C@H]1c1cccnc1 | – | inactive
NC(=O)N(O)[C@@H]1C=C[C@H](Oc2cccc(Oc3ccc(F)cc3)c2)C1 | – | inactive
COC(=O)CCCCC(=O)OC | – | inactive
CC(O)CO (centres undefined) | – | inactive
O=C(O)Cc1cc(I)c(Oc2cc(I)c(O)c(I)c2)c(I)c1 | 16.5 µM (active) and 122 µM (active) | –
CC(=O)CC(C)(C)O | – | inactive
CCN(CC)CCNc1ccc(CNC=O)c2sc3ccc(OC)cc3c(=O)c12 | 0.216 µM (active) | –
CCCCC(CC)COC(=O)CCCCC(=O)OCc1ccccc1 (centres undefined) | – | inactive
CC#C[C@]1(O)CC[C@H]2[C@@H]3CCC4=CC(=O)CCC4=C3[C@@H](c3ccc(N(C)C)cc3)C[C@@]21C | 27.6 µM (active) and 66.9 µM (active) and 63.5 µM (active) | inactive
c1ccc2c(c1)Cc1ccccc1-2 | – | inactive
CCCCCCCCOC(=O)CCCCCCCCC(=O)OCCCCCCCC | – | inactive
